From PubChem BioAssay (NCI) come the findings set out here.

About 83,000 compounds went through this panel and 20% of them were active in at least one assay; those are over-represented in the sample as a whole.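 Compound tested at a single concentration for 48 hours in 96-well plates; a percent growth value below 10 was scored as active.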 A number with no mark means an inactive call. Active and inactive are the calls of the source.

Among the test systems are SK-MEL-2 melanoma; EKVX NSCLC; SN12C renal; UO-31 renal; TK-10 renal; ACHN renal; CAKI-1 renal; A498 renal; CCRF-CEM leukemia; MOLT-4 leukemia.
Experiment in all cases: NCI-60 one-dose screen, 48 h (100 = growth as untreated, 0 = no growth, -100 = all killed)
What all share (settings): 10 µM unless noted

Turning to `CCCCCCCCCc1cc(CN2CCCCC2)c(O)c(CN2CCCCC2)c1`, the growth in the test with SK-MEL-2 melanoma is 86.7%; with EKVX NSCLC, 37.5%; in the test with SN12C renal, 71.9%; with UO-31 renal it was 44.1%; in the test on TK-10 renal it was 81.1%; with ACHN renal, 63.5%. For the same molecule, the growth is 57.7% with CAKI-1 renal, 75% in the test with A498 renal, 61.7% with CCRF-CEM leukemia and 56% with MOLT-4 leukemia.
For `O=C(O)c1ccccc1Nc1cccc(S(F)(F)(F)(F)F)c1`, the growth in the test on SK-MEL-2 melanoma was 83.6%; with EKVX NSCLC, 99.3%; in the test on SN12C renal it was 96.4%; with UO-31 renal, 85.6%; in the test on TK-10 renal, 87.8%; with ACHN renal, 98.4%. Besides, the growth in the test on CAKI-1 renal was 94.6%; in the test on A498 renal, 95.1%; with CCRF-CEM leukemia, 98.4%; with MOLT-4 leukemia, 88.1%.
With `COCCCNc1nc(NC(=O)c2ccc(F)cc2C)cc(-c2cccnc2)n1`, the growth with SK-MEL-2 melanoma is 95.6%; in the test with EKVX NSCLC, 108%; in the test on SN12C renal, 91.1%; in the test on UO-31 renal, 88.5%; with TK-10 renal, 111%; with ACHN renal it was 109%. Moreover, the growth was 99.1% in the test on CAKI-1 renal, 85.4% in the test with A498 renal, 96.5% with CCRF-CEM leukemia and 93.9% in the test on MOLT-4 leukemia.
Take `O=C(O)c1cccc2c1-c1ccccc1C2=O`: the growth was 98.4% in the test with SK-MEL-2 melanoma; 90.3% with EKVX NSCLC; 84.2% in the test with SN12C renal; 94.3% with UO-31 renal; 91.1% in the test with TK-10 renal; 94.4% with ACHN renal. Moreover, the growth in the test on CAKI-1 renal is 65.1%; in the test with A498 renal it was 96.1%; in the test with CCRF-CEM leukemia, 84.2%; with MOLT-4 leukemia, 99.4%.
Regarding `COC1=CC(=O)C(OC)=C(OC)C1=O`, the growth in the test with SK-MEL-2 melanoma was 99.3%; in the test with EKVX NSCLC it was 98.6%; with SN12C renal it was 101%; in the test with UO-31 renal, 104%; with TK-10 renal, 115%; in the test with ACHN renal, 111%. For the same molecule, the growth is 95.4% in the test on CAKI-1 renal, 88.2% in the test on A498 renal, 31.9% in the test with CCRF-CEM leukemia and -7.34% (active) with MOLT-4 leukemia.
Turning to `NCCN1CCN(c2nccc(-c3ccc4ccccc4c3)n2)CC1`, the growth with SK-MEL-2 melanoma was 76.9%; in the test on EKVX NSCLC, 75.6%; in the test on SN12C renal it was 52.1%; with UO-31 renal, 12.4%; with TK-10 renal it was 73.9%; in the test with ACHN renal, 46.5%. Also, the growth is 45.3% with CAKI-1 renal, 61.6% with A498 renal, 18% in the test on CCRF-CEM leukemia and 22.1% in the test with MOLT-4 leukemia.
For the molecule `O=C1c2c[n+](Cc3ccccc3)ccc2-c2nc3ccccc3c3ccnc1c23`, the growth was -53.6% (active) in the test with SK-MEL-2 melanoma; -1.66% (active) in the test on EKVX NSCLC; -74.2% (active) in the test on SN12C renal; -21.8% (active) in the test on UO-31 renal; -20.2% (active) in the test with TK-10 renal; -13% (active) with ACHN renal. The growth is 13.8% in the test with CAKI-1 renal, -56.1% (active) with A498 renal, -13.1% (active) in the test with CCRF-CEM leukemia and -17.2% (active) with MOLT-4 leukemia.
Turning to `COc1ccc2c(c1)C(=O)/C(=C/c1cccc(OCC(=O)Nc3nc4c(s3)CCCC4)c1)O2`, the growth with SK-MEL-2 melanoma is -67.3% (active); with EKVX NSCLC, -72.6% (active); in the test with SN12C renal it was 28.7%; with UO-31 renal, -78.2% (active); in the test with TK-10 renal it was -69.6% (active); in the test with ACHN renal, -73.4% (active). Also, the growth is -83.5% (active) in the test with CAKI-1 renal, 92% in the test with A498 renal, -0.645% (active) with CCRF-CEM leukemia and -47.8% (active) in the test on MOLT-4 leukemia.
In the case of `ClC1=C2NC=NC2n2c(nnc2-c2ccc(Cl)cc2)N1` (stereo not given), the growth with SK-MEL-2 melanoma was 95.8%; in the test on EKVX NSCLC, 105%; in the test with SN12C renal it was 94.5%; with UO-31 renal it was 92%; with TK-10 renal, 122%; in the test on ACHN renal, 109%. Besides, the growth was 98.8% with CAKI-1 renal, 73.1% with A498 renal, 99.9% in the test with CCRF-CEM leukemia and 99.6% in the test with MOLT-4 leukemia.
As for `O=C1c2cccnc2C(=O)c2c1c(C(=O)OCCN1CCOCC1)c1ccccn21`, the growth was 7.23% (active) with SK-MEL-2 melanoma; 13.1% with EKVX NSCLC; -30.4% (active) in the test on SN12C renal; -26.7% (active) in the test on UO-31 renal; -6.05% (active) with TK-10 renal; 7.94% (active) with ACHN renal. Besides, the growth with CAKI-1 renal is 14.4%; with A498 renal, -30.4% (active); in the test with CCRF-CEM leukemia, 8.9% (active); in the test on MOLT-4 leukemia, -16.2% (active).
For the molecule `COc1ccc(S(=O)(=O)NCCCNc2cc(-c3c(-c4cccc(OC)c4)nc4sccn34)ccn2)cc1`, the growth was 53.3% with SK-MEL-2 melanoma; 48.4% in the test with EKVX NSCLC; 36% in the test on SN12C renal; 18% in the test on UO-31 renal; 73.4% in the test on TK-10 renal; 33.2% in the test on ACHN renal. For the same molecule, the growth with CAKI-1 renal is 32%; with A498 renal, 36.7%; in the test on CCRF-CEM leukemia, 26.5%; in the test on MOLT-4 leukemia, 19.2%.
Consider `C/C(Cc1ccc(Cl)cc1)=C(\c1ccc(OCCN2CCCCCC2)cc1)c1ccc(OC(=O)Cc2ccccc2)cc1`, for which the growth in the test with SK-MEL-2 melanoma was 90.6%; in the test on EKVX NSCLC, 90.2%; in the test with SN12C renal, 68.7%; with UO-31 renal it was 44.6%; with TK-10 renal it was 86.7%; with ACHN renal, 85.2%. Further, the growth in the test with CAKI-1 renal was 79.4%; in the test on A498 renal, 92.5%; in the test with CCRF-CEM leukemia, 57.2%; with MOLT-4 leukemia, 24.4%.
Regarding `CN1CCN(Cc2ccc(NC(=O)c3cncc(C#Cc4cncc5nccnc45)c3)cc2C(F)(F)F)CC1`, the growth with SK-MEL-2 melanoma is -13.2% (active); in the test on EKVX NSCLC, 71.2%; in the test with SN12C renal, 31.7%; in the test on UO-31 renal, 20.4%; with TK-10 renal it was 96%; in the test with ACHN renal, 24%. The growth with CAKI-1 renal was 22.2%; in the test with A498 renal, 21.4%; with CCRF-CEM leukemia it was 58.2%; in the test on MOLT-4 leukemia, 37%.
`COc1ccc2[nH]c(=O)c(/C=C/C(=O)c3ccc(Nc4nccc(-c5ccc6ccccc6c5)n4)cc3)cc2c1`: the growth in the test on SK-MEL-2 melanoma was 102%; with EKVX NSCLC, 107%; in the test on SN12C renal, 94.5%; with UO-31 renal it was 93.2%; in the test with TK-10 renal it was 103%; in the test with ACHN renal, 103%. The growth with CAKI-1 renal was 98%; in the test with A498 renal, 89.7%; with CCRF-CEM leukemia, 86.4%; in the test on MOLT-4 leukemia, 101%.
